Compound activity deposited in PubChem BioAssay by National Center for Advancing Translational Sciences (NCATS).
D1 potentiator = potentiators of human D1 dopamine receptor. P21728. HEK293 TREx D1 cells, calcium flux, dopamine EC20 potentiation. potentiation, % at 10 µM. 0.036% of 360,000 active. AID 504651; in the data active means potentiation above about 30%; further: 0% is about no effect
Target sequence (P21728 whole entry, looked up): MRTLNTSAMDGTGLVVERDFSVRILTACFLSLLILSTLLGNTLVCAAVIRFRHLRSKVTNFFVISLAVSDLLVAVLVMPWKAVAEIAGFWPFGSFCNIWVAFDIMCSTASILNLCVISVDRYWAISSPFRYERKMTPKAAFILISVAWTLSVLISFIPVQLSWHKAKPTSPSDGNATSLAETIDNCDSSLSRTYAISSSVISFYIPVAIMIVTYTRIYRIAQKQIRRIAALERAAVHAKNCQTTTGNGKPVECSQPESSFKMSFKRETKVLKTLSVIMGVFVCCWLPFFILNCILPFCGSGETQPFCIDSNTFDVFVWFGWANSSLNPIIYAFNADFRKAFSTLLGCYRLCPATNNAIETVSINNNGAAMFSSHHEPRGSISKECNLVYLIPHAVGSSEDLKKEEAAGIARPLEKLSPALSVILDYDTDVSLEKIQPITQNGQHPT
D1 ag = human D1 receptor agonism; activation, % at 2 µM; P21728; 1% of 360,000 active; HEK293 T-REx D1 cells, calcium flux, agonist mode; AID 504660; in the data active means activation above about 30%; further: 0% is about no effect
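Inducible HEK293 T-REx D1 cells, force-coupled to calcium signalling, were plated at 4000 cells/well with tetracycline and held overnight at 30 C. After no-wash calcium dye loading, compound-evoked calcium rise over 180 s flagged agonists.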
D1 antagonist = antagonists of human D1 dopamine receptor; P21728; HEK293 TREx D1 cells, calcium flux, dopamine EC80; stronger effect = lower value; activity change, negative = inhibition, % at 10 µM; 3.2% of 360,000 active; AID 504652; in the data active means activity change below about -30%; further: on the % scale 0 is the no-effect control and ±100 the full control effect
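Tetracycline-induced HEK293 T-REx cells with force-coupled D1 receptor were loaded with a no-wash calcium dye. Compound was added after a 10 s baseline and read kinetically for 180 s; EC80 dopamine was then added and calcium flux followed another 180 s.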
DRD3 antagonist = antagonists of human D3 dopamine receptor | P35462 | AID 652054 | D3R cells, DiscoveRx beta-arrestin luminescence, antagonist mode; stronger effect = lower value | max response, negative = inhibition, % | 2.5% of 360,000 active; in the data active means max response below about -50%; inconclusive means no clear call, values can overlap the other calls; further: on the % scale 0 is the no-effect control and ±100 the full control effect
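Cells plated overnight at 1500 cells/well, then exposed to library compounds with dopamine controls for 90 minutes at 37 degrees C. DiscoveRx reagent added for 30–60 minutes at room temperature; luminescence read, quantitative HTS format.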
D3 ag = activates the human D3 dopamine receptor; D3R DiscoveRx beta-arrestin cells, luminescence, 90 min; max activation, %; 0.58% of 410,000 active; AID 652048; in the data active means max activation above about 30%; further: 0% is about no effect
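Agonist mode: compounds and dopamine controls were applied to plated cells for 90 min at 37 degrees C after an overnight attachment at 1500 cells/well. Luminescent read-out followed 30 - 60 minutes at room temperature with DiscoveRx detection reagent.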
The depositor's hits bear a star; u = inconclusive; x = no result given; ! = repeats disagree. Most compounds without a hit are left out; they make up all but 6.1% or so of the library.

SMILES | D1 potentiator | D1 ag | D1 antagonist | DRD3 antagonist | D3 ag
Cc1sc2ncnc(N3CCC(C(=O)NNC(=O)COc4ccccc4Cl)CC3)c2c1C | -14 | 12 | 5 | 48 | 30*
c1ccc2c(c1)CCN(c1nc3ccccc3n3cnnc13)C2 | 7 | 0 | 7 | 9 | 4
Cc1cc(Br)cc(C)c1OCC(=O)NNC(=O)c1cccs1 | 0 | 3 | -37* | 1 | -2
CN1C(=O)/C(=C/c2cc(N=Nc3ccccc3)ccc2O)SC1=S | 3 | 3 | 1 | -135* | -1
O=C(c1cc2cc(Cl)ccc2[nH]1)N1CCc2ccccc2C1 | -8 | 6 | -57* | -22 | -2
CCN1CCOC(=O)C1CC(=O)Nc1cc(C)cc(C)c1 (stereo unspecified) | -3 | 0 | 1 | x | -5
CC1(C)CC[C@]2(C(=O)O)CC[C@]3(C)C(=CC[C@@H]4[C@@]5(C)CC[C@H](O[C@@H]6O[C@H](C(=O)O)[C@@H](O)[C@H](O[C@@H]7OC[C@H](O)[C@H](O)[C@H]7O)[C@H]6O)C(C)(C)[C@@H]5CC[C@]43C)[C@@H]2C1 | x | x | x | -63* | -22
CC(C)=CC(=O)N1CCC(Oc2cccc(C(=O)NCc3ccccn3)c2)CC1 | x | x | x | -9 | 1
CC(=O)c1ccc(OCCCC(=O)Nc2ccc(C)c(S(=O)(=O)N3CCCCC3)c2)cc1 | -5 | 20 | -36* | 1 | -5
CCOC(=O)C1CCN(Cc2cnc(Oc3ccc(OC)cc3)s2)CC1 | -3 | 12 | -27 | -55* | 3
COc1ccc(/C=N/Nc2ccc([N+](=O)[O-])cc2)cc1Cn1cc([N+](=O)[O-])cn1 | -4 | 19 | x | u | -13
CC(C)CN1CN(Cc2ccccc2)CNC1=S | 0 | 0 | -31* | 5 | -18
Cc1ccc(S(=O)(=O)N2CCc3cc(C(=O)NCCc4ccccc4)ccc32)cc1 | -2 | 6 | 5 | x | 64*
O=C(O)c1cc(N/N=C/c2cccnc2)ccc1Cl | -1 | 1 | -33* | 9 | 7
CC(=O)c1ccc(N2CCN(CC(O)COC(c3ccccc3)c3ccccc3)CC2)cc1 (stereo unspecified) | -7 | -3 | -3 | -69* | -23
CCOC(=O)C(NC(=O)Nc1ncccn1)(Oc1ccccc1)C(F)(F)F (stereo unspecified) | -1 | 2 | 2 | 0 | 12
COC(=O)c1ccc[n+](CC(=O)c2ccc(Br)cc2)c1 | 0 | 5 | -35* | 11 | 2
C=CCOc1c(Br)cc(CNCCCN2CCOCC2)cc1OC | -5 | 7 | -2 | 1 | 2
CC(OC(=O)CN1C(=O)NC2(CCCC2)C1=O)C(=O)Nc1cccc(Cl)c1Cl (stereo unspecified) | -11 | 1 | -51* | 6 | 11
Cc1nn(C)c(C)c1S(=O)(=O)N(CC(=O)Nc1nccs1)c1ccc(C(C)C)cc1 | -2 | 1 | 1 | 7 | 2
COCCN(Cc1cc2cc(C)c(C)cc2nc1Cl)C(=O)Nc1ccccc1 | -6 | 1 | 0 | -28 | -5
CCOc1ccccc1CNC(=O)c1cnc2sc(N(CC)CC)nn2c1=O | -4 | 1 | -7 | x | 0
COc1ccc(CNC(=O)CCn2c(=O)c3cccn3c3ccc(F)cc32)cc1OC | -4 | 20 | -43* | x | -8
CCCCn1c(CNC(=O)CCC)nc2ccccc21 | 1 | -1 | -34* | -8 | -6
COc1ccc(NC(=O)Cn2c(SCc3ccc(C)cc3)nc3cccnc32)c(OC)c1 | -3 | 11 | -27 | x | 39*
SMILES | D1 potentiator | D1 ag | D1 antagonist | DRD3 antagonist | D3 ag
O=[N+]([O-])c1ccc(O)c(/C=N/n2c(CO)nc3ccccc32)c1 | 0 | 2 | 10 | -54* | -17
S=C(Nc1ccc(N2CCOCC2)cc1)Nc1ccc2nc(-c3ccco3)c(-c3ccco3)nc2c1 | -4 | 57* | -8 | -5 | 0
COc1ccc(Cl)cc1C(=O)NCCS(=O)(=O)N1CCN(c2ccccc2OC)CC1 | -1 | 0 | 15 | x | 8
CS(=O)(=O)CC[C@@H](C(=O)NCCc1ccccc1)N1Cc2ccccc2C1=O | -2 | 1 | -2 | x | 6
CCN1CCCC1CNC(=O)CCNC(=O)c1cc(OC)c(OC)c(OC)c1 (stereo unspecified) | 5 | 2 | 0 | 18 | 7
CC(/C=C/C(=O)c1ccc(C)cc1)=C\c1ccccc1 | -2 | 3 | -14 | -61* | 3
CC(=O)Nc1ccc(SC[C@H](Cc2ccccc2)N2CCN(CCc3ccccc3)CCC2=O)cc1 | -5 | 7 | -33* | 5 | -29
CCC(Oc1ccccc1)C(=O)Nc1ccc(O)c(-c2nc3cc(C)ccc3o2)c1 (stereo unspecified) | 0 | -1 | 1 | x | -1
O=S(=O)(c1ccc2c(c1)OCCO2)N1CCN(S(=O)(=O)c2ccccc2OC(F)(F)F)CC1 | -3 | 7 | -25 | x | x
COc1ccc(OC)c(CCNC(=O)c2nn(C)c3c2CSc2ccccc2-3)c1 | -2 | -2 | 16 | x | 3
CCN(c1ccccc1)S(=O)(=O)c1ccc(N2CCN(c3ccc(OC)cc3)CC2)nc1 | x | x | x | 3 | -1
COc1cccc(C(=O)c2sc(Nc3ccc(C)cc3C)c(S(=O)(=O)c3ccccc3)c2N)c1 | 1 | 10 | 2 | x | 8
COc1cc(/C=C/c2nc3cc(Cl)ccc3c(=O)n2-c2ccc(C)cc2C)cc(OC)c1OC | -1 | -1 | -44* | x | 0
c1ccc(OCCCCN2CCCCC2)cc1 | 0 | 4 | 1 | u | -7
O=C(Nc1cccc(NC(=O)c2ccccc2Cl)c1)c1ccc([N+](=O)[O-])o1 | -9 | 6 | -46* | -15 | -2
Cc1ccc(CNC(=O)c2nc(SCc3ccc(F)cc3)ncc2Cl)cc1 | 2 | 21 | 4 | x | -11
Cc1cc(C)cc(OC(=O)c2snnc2C)c1 | 0 | 2 | -5 | x | -4
N/C(=N\OC(=O)c1cccnc1)c1ccc(Cl)cc1Cl | 1 | 2 | -33* | -5 | -1
Cc1cc2c(s1)c1cnn(Cc3cccc4cccnc34)c(=O)c1n2C | 7 | 1 | -1 | x | x
O=C(OCn1nnc2ccccc2c1=O)c1cc2ccccc2o1 | -5 | 2 | -32* | 9 | 5
Brc1ccc(Oc2ncc(CN3CCN(c4ccccc4)CC3)s2)cc1 | 2 | 7 | -2 | -60* | 33*
CCCN1CCC(C(=O)NC(c2ccc(F)cc2)c2ncccc2C)CC1 (stereo unspecified) | x | x | x | -57* | -10
Cc1cccc(NC(=O)CSc2nc(-c3cccs3)cc(C(F)(F)F)c2C#N)c1C | -2 | 49* | 0 | x | 0
COc1ccc(CCNC(=O)c2cc(Nc3ccccc3)nc3ccccc23)cc1OC | -6 | 6 | -24 | x | -12
Cc1cccc(C(=O)N2CCc3cc(CNS(=O)(=O)c4cccs4)ccc32)c1 | -1 | 8 | -32* | x | 5
CC1Nc2ncnc(N3CCN(c4ccccc4)CC3)c2N(Cc2ccccc2)C1=O (stereo unspecified) | -7 | -1 | -27 | -110* | -69
CCN(Cc1ccccc1)c1ccc(N=Nc2nn(C)c(C)c2[N+](=O)[O-])cc1 | -6 | 2 | -10 | -51* | -12
